# Experimental data as given in PubChem BioAssay (NCI).
# About 83,000 compounds went through this panel and 20% of them were active in at least one assay; those are over-represented in the sample as a whole.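 For each line, cells grew in 96-well plates with the test compound present at a single concentration for 48 hours.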 Values without a mark were called inactive. Calls of active or inactive are those of the source. How the source made its calls: active means growth percent below 10; inactive means the rest.
# Legend:
# Assay in all cases: NCI-60 one-dose screen, 48 h (100 = growth as untreated, 0 = no growth, -100 = all killed)
# Details in all cases: 10 µM unless noted
# T-47D breast = system: T-47D breast
# BT-549 breast = system: BT-549 breast
# MDA-MB-435 melanoma = system: MDA-MB-435 melanoma
# SW-620 colon = system: SW-620 colon
# MCF7 breast = system: MCF7 breast
# HCT-116 colon = system: HCT-116 colon
# HCC-2998 colon = system: HCC-2998 colon
# KM12 colon = system: KM12 colon
Structure (SMILES),growth (T-47D breast),growth (BT-549 breast),growth (MDA-MB-435 melanoma),growth (SW-620 colon),growth (MCF7 breast),growth (HCT-116 colon),growth (HCC-2998 colon),growth (KM12 colon)
Nc1ncc(-c2ccc3ncnc(Nc4cccc(Cl)c4)c3c2)cn1,-20.1% (active),46.5%,55.6%,91.4%,24.2%,66.4%,60.5%,67.5%
COc1ccc(/C=C/C(=O)c2ccc(Nc3ccnc4cc(Cl)ccc34)cc2)cc1,83.1%,101%,85.6%,93.7%,76.2%,34%,58.7%,154%
COc1ccc(Nc2ncc(Br)c(NCCCNC(=O)C3CCCC3)n2)cc1,77.5%,40.4%,63%,41.2%,41.8%,23.6%,69.7%,23%
Cc1[nH]c(C(=O)Nc2ccc(C(=O)N3CCN(c4cc5c(cc4F)c(=O)c(C(=O)O)cn5C4CC4)CC3)cc2OC(C)C)c(Cl)c1Cl,84%,75.7%,88.5%,96.3%,88.8%,38.1%,96.4%,80.4%
Cc1csc(Nc2nc(-c3ccccn3)nc(C(Cl)(Cl)Cl)n2)n1,78.8%,110%,82.3%,86.3%,84.2%,75%,107%,82.8%
COc1c(C(=O)Nc2ccc(C)c(Br)c2)ccc2ccccc12,88.9%,101%,31.7%,81.1%,96%,96.5%,99.9%,81.2%
COC(=O)CC[C@@H]1O[C@@H](c2cccc(C(F)(F)F)c2)[C@@H](O)[C@H]1O,98.8%,98.9%,102%,100%,96.7%,98.2%,114%,94.1%
Cc1cccc(/C=C2\CN(C(=O)OC(C)(C)C)C/C(=C\c3cccc(C)c3)C2=O)c1,87.8%,105%,93.1%,7.71% (active),23.2%,11.2%,103%,74.1%
Cc1cc(N2CCN(CCNc3ccnc4cc(Cl)ccc34)CC2)nc(N2CCOCC2)n1,55.9%,74.2%,80.1%,79.4%,53.3%,38.5%,37.4%,76.6%
Cc1ccc(-c2nc(N3CCCNCC3)c3oc(-c4ccccc4)nc3n2)cc1,-67.5% (active),81.2%,-87.9% (active),-73.3% (active),-74.7% (active),-79.2% (active),-92.1% (active),-81.5% (active)
N#Cc1nc(-c2ccc(F)cc2)oc1S(=O)(=O)N1CCOCC1,-6.45% (active),98.5%,79.8%,-77.9% (active),30.4%,-18.4% (active),106%,102%
COc1ccc(-c2cc(-c3ccc(Cl)cc3)c(C#N)c(=O)n2Cc2ccc(C(=O)Nc3ccccc3N)cc2)cc1,72.7%,56.5%,44.9%,78.9%,40.1%,69.2%,107%,57.3%
COc1cc(/C=C/C(=O)c2ccc(F)cc2)ccc1OCCCCOc1ccc(/C=C/C(=O)c2c(C)nc3ccccc3c2C)cc1OC,92.7%,154%,94.4%,102%,80.1%,90.8%,100%,111%
Cn1cc(C(=O)c2nc(-c3c[nH]c4ccccc34)no2)c2cc(F)ccc21,37.8%,48%,-19.1% (active),23.2%,19.2%,19.5%,73.9%,26.7%
COC(=O)c1c(C)c2n(c1C)C(=O)C(c1ccccc1)=C2,37.1%,51.2%,78.1%,93%,39%,74.2%,75.1%,78.2%
C=C1C(=O)O[C@H]2[C@H]1CC/C(Cn1cc(-c3ccccc3)nn1)=C\CC[C@@]1(C)O[C@@H]21,-38% (active),-61.1% (active),-21.5% (active),-79.1% (active),-60.1% (active),-67.1% (active),5.21% (active),56%

Structure (SMILES),growth (T-47D breast),growth (BT-549 breast),growth (MDA-MB-435 melanoma),growth (SW-620 colon),growth (MCF7 breast),growth (HCT-116 colon),growth (HCC-2998 colon),growth (KM12 colon)
O=C1/C(=C/c2cn(-c3ccccc3)nc2-c2ccccc2)SC(=S)N1C1CCCCC1,97%,114%,98.8%,96%,86.2%,90.1%,108%,102%
O=C(CSc1oc(-c2ccccc2)nc1S(=O)(=O)c1ccccc1)Nc1ccc(F)cc1,69.8%,78.4%,94.8%,96.5%,92.6%,52.6%,104%,86.6%
CS(=O)(=O)Nc1cncc(-c2ccc3ncnc(Nc4cncc(Cl)c4)c3c2)c1,2.52% (active),72.6%,103%,107%,55.6%,91.3%,95%,84.7%
COC(=O)CC[C@H](C)[C@H]1CC[C@H]2[C@@H]3CC[C@@H]4CC5(CC[C@]4(C)[C@H]3CC(=O)[C@]12C)Nc1ccccc1NC5=NC(C)(C)C (stereo partly specified),82.3%,95.4%,85.1%,69.7%,58.5%,28.3%,107%,83%
O=C(Nc1cccc(-c2ccc(Cl)c(C(F)(F)F)c2)c1)C1CCN(Cc2cccc3cccnc23)CC1,-55.8% (active),63.5%,-83.7% (active),-83% (active),-89.9% (active),-75% (active),-83.5% (active),-27.4% (active)
COc1ccc2c(c1OC)CO[C@@H]2[C@H]1c2c(cc3c(c2OC)OCO3)CCN1S(=O)(=O)c1cn(C)cn1,33.4%,38.2%,-27.3% (active),25.4%,16.9%,14.4%,11.7%,11.3%
O=C(NCc1ccc(Cl)cc1Cl)C1CCC(=O)N1c1cccs1 (stereo unspecified),75.8%,86%,97.2%,106%,88%,79%,93.4%,101%
COC(=O)Nc1nc2ccc(S(=O)c3ccccc3)cc2[nH]1 (stereo unspecified),89.1%,77.9%,-33.4% (active),27.2%,44.1%,39.4%,74.1%,31.6%
O=C(c1ccncc1)N1N=C(c2ccc(Cl)cc2)C[C@H]1c1cn(-c2ccccc2)nc1-c1ccccc1,87.6%,92.5%,89.3%,101%,74.8%,73.5%,92.2%,86.1%
Nc1nc(N)c(-c2ccc(Cl)c(Cl)c2)c(CBr)n1,91.6%,59.7%,49.8%,42%,76.7%,42%,71.7%,88.7%
N=C(N)c1ccc(-c2ccc(-c3ccc(Cl)c(Cl)c3)s2)nc1,56.2%,87.5%,10.8%,-56.6% (active),-64.6% (active),-50.8% (active),-61.9% (active),-74.6% (active)
O=C(/C=C/c1cn(-c2ccccc2)nc1-c1ccc(Cl)cc1)c1ccc(F)cc1,38.9%,96%,326%,75.4%,41.8%,41.1%,186%,63.8%
CC1(C)COB(OCC(C)(C)COB2OCC(C)(C)CO2)OC1,104%,105%,110%,110%,107%,101%,104%,103%
N#CC1=C(N)Oc2c(c(=O)[nH]c3ccc(Cl)cc23)C12C(=O)c1ccccc1C2=O,98.2%,89%,92.6%,86.5%,96.4%,95.7%,109%,90.7%
N#Cc1nc(-c2ccc(Cl)cc2)oc1S(=O)(=O)N1CCN(c2ccc(F)cc2)CC1,89.3%,100%,100%,72.8%,83.5%,78.7%,99.4%,102%
CCNCCNc1cc(C2CCCCC2)c(C#N)c2nc3ccccc3n12,-19.4% (active),-19.7% (active),-38.6% (active),7.58% (active),14.7%,-4.22% (active),13.6%,38.8%
